Source: ChEMBL document CHEMBL1961873, “Compounds: GSK PKIS; Assays: Nanosyn kinase panel” (2012)

Tests used:
[1] = target: T1, Inhibitor of nuclear factor kappa-B kinase subunit epsilon (Homo sapiens) (UniProt Q14164); settings: at 1 µM;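 note: reported values are averaged percent inhibition figures against human IKKε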
T1 sequence (whole entry): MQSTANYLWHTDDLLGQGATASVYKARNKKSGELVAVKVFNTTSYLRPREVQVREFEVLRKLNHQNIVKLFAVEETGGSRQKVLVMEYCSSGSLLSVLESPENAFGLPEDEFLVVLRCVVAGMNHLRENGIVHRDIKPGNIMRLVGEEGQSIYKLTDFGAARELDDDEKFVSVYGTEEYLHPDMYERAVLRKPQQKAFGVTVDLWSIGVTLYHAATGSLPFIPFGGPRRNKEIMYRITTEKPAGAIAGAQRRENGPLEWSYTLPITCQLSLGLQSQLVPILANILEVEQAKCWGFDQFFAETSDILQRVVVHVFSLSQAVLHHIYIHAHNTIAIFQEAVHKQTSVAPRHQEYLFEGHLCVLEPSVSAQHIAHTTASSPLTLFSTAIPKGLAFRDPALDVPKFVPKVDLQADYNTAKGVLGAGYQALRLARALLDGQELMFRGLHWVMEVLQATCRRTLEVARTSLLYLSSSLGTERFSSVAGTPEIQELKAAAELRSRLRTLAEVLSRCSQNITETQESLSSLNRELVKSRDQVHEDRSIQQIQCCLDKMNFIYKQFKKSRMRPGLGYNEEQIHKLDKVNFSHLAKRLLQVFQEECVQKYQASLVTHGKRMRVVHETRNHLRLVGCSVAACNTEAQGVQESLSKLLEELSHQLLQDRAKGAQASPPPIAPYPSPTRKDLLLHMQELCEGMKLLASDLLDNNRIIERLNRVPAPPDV

[2] = target: T2, Serine/threonine-protein kinase Nek1 (Homo sapiens) (UniProt Q96PY6); settings: at 0.1 µM
T2 sequence (whole entry): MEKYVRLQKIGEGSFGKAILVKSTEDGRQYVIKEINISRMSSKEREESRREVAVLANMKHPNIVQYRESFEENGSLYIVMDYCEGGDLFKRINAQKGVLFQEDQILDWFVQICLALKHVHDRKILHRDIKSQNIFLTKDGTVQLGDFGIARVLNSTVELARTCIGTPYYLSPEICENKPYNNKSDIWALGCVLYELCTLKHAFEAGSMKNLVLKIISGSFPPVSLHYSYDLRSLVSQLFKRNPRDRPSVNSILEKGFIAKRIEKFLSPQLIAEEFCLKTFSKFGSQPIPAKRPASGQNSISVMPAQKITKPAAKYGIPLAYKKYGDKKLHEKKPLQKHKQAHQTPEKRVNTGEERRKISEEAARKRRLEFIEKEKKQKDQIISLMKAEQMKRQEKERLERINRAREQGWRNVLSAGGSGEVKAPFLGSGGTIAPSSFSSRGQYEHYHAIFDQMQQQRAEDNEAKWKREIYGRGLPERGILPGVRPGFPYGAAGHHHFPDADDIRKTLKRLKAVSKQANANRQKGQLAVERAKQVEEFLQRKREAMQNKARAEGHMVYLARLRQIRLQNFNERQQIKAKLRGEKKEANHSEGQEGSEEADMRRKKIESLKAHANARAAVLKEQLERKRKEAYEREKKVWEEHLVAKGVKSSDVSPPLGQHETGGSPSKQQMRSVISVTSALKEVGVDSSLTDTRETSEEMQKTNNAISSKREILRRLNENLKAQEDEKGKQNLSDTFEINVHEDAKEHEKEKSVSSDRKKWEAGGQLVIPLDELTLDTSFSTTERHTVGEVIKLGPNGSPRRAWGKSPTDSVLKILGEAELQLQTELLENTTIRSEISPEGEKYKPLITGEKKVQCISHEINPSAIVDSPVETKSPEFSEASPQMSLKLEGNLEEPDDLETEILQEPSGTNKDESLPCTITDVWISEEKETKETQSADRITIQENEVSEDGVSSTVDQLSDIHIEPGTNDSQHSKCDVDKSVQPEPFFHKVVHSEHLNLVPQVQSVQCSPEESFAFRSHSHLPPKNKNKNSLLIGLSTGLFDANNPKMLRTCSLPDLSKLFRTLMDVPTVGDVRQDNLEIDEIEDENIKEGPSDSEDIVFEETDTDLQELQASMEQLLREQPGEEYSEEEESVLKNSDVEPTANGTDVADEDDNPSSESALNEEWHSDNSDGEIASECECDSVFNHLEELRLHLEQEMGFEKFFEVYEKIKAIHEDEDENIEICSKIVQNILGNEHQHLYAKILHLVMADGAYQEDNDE

[3] = target: T2, Serine/threonine-protein kinase Nek1 (Homo sapiens); settings: at 1 µM
[4] = target: T3, Serine/threonine-protein kinase Nek2 (Homo sapiens) (UniProt P51955); settings: at 0.1 µM
T3 sequence (whole entry): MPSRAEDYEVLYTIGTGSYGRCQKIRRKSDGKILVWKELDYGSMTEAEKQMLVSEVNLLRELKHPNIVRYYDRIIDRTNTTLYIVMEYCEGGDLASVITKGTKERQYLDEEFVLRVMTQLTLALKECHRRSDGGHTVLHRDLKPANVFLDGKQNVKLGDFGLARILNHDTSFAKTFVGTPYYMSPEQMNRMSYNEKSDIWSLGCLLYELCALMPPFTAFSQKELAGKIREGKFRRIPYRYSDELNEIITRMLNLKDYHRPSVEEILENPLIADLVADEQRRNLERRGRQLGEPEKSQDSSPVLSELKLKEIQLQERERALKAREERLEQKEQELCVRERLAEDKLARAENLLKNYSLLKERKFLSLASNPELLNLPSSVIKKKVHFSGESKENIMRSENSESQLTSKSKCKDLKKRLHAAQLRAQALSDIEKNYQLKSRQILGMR

[5] = target: T3, Serine/threonine-protein kinase Nek2 (Homo sapiens); settings: at 1 µM
[6] = target: Serine/threonine-protein kinase Nek6 (Homo sapiens) (UniProt Q9HC98); settings: at 0.1 µM
[7] = target: Serine/threonine-protein kinase Nek6 (Homo sapiens) (UniProt Q9HC98); settings: at 1 µM
[8] = target: Serine/threonine-protein kinase Nek7 (Homo sapiens) (UniProt Q8TDX7); settings: at 0.1 µM
[9] = target: Serine/threonine-protein kinase Nek7 (Homo sapiens) (UniProt Q8TDX7); settings: at 1 µM
[10] = target: T4, Serine/threonine-protein kinase Nek9 (Homo sapiens) (UniProt Q8TD19); settings: at 0.1 µM
T4 sequence (whole entry): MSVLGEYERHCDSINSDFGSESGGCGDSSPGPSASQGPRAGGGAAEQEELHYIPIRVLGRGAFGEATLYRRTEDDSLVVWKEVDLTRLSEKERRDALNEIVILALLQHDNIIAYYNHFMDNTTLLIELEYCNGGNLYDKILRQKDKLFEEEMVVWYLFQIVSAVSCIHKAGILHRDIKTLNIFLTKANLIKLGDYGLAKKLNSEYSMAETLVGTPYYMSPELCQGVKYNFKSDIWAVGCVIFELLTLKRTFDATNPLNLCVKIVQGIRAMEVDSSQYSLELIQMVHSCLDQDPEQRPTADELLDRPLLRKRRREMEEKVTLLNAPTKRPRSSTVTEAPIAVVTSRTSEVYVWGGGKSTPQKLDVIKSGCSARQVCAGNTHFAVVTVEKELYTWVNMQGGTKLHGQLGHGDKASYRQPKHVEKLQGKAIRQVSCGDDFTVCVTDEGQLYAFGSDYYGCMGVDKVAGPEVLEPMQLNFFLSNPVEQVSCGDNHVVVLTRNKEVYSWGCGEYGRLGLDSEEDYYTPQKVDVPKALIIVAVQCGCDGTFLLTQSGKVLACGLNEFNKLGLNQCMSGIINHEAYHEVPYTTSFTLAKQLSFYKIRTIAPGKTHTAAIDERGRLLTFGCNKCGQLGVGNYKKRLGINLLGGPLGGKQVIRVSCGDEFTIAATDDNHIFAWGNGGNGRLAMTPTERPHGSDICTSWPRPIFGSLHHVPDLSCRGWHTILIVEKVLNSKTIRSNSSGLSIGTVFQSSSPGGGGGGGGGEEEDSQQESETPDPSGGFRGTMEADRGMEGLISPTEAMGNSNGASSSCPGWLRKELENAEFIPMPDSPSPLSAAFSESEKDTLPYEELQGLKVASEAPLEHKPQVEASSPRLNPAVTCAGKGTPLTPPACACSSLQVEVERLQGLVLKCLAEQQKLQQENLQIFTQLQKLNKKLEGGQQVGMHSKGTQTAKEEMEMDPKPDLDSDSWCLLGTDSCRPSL

[11] = target: T4, Serine/threonine-protein kinase Nek9 (Homo sapiens); settings: at 1 µM
[12] = target: Serine/threonine-protein kinase PLK1 (Homo sapiens) (UniProt P53350); settings: at 0.1 µM
[13] = target: Serine/threonine-protein kinase PLK1 (Homo sapiens) (UniProt P53350); settings: at 1 µM
[14] = target: T5, Dual specificity protein kinase TTK (Homo sapiens) (UniProt P33981); settings: at 0.1 µM
T5 sequence (whole entry): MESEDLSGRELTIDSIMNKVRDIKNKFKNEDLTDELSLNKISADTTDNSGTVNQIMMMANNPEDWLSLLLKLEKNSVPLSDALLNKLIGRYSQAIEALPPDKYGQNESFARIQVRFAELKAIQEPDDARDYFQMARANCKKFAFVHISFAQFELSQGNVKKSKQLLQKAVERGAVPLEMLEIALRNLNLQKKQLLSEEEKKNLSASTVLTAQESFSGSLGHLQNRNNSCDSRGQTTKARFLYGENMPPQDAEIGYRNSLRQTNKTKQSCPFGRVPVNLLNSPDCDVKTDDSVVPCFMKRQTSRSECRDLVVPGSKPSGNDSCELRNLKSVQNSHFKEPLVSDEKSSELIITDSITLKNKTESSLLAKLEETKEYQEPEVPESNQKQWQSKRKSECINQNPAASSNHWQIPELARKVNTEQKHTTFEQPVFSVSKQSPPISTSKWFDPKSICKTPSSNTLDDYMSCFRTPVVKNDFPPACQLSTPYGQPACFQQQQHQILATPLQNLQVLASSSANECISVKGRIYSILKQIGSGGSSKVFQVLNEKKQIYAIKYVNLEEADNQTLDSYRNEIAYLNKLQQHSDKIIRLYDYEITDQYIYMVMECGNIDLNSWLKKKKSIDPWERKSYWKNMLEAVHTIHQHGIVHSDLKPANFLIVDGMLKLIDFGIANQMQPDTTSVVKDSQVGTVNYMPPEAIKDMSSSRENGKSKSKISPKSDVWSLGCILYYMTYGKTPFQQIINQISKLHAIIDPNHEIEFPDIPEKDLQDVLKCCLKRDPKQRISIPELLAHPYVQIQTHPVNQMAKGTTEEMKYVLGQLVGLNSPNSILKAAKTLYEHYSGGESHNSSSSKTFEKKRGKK

[15] = system: T6, Receptor-type tyrosine-protein kinase FLT3 (Homo sapiens), P36888 [D835Y]; settings: at 1 µM
T6 sequence (whole entry): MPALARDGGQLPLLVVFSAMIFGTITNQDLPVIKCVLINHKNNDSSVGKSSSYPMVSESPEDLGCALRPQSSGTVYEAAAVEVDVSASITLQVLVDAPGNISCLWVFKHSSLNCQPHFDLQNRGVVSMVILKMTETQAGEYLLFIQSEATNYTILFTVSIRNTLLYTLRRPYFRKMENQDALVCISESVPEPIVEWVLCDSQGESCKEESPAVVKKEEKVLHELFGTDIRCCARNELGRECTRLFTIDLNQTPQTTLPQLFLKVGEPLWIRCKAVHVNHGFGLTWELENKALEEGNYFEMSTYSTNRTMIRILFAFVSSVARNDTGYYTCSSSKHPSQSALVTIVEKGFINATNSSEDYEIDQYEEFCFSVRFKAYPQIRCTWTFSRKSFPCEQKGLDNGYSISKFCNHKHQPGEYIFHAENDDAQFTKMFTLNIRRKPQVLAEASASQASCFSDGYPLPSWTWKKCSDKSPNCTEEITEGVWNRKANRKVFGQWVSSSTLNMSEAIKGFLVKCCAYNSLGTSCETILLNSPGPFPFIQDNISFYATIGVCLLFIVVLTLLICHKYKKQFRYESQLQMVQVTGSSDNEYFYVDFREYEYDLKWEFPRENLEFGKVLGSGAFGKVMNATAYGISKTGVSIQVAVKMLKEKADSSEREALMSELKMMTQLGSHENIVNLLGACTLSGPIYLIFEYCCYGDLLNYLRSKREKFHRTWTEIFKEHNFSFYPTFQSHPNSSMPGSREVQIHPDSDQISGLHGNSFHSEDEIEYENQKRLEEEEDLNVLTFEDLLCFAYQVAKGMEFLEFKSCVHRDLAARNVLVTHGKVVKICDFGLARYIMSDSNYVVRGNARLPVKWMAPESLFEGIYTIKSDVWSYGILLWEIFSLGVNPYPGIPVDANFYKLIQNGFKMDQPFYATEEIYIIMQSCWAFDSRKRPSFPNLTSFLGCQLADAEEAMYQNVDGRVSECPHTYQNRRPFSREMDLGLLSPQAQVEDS

[16] = target: Vascular endothelial growth factor receptor 3 (Homo sapiens) (UniProt P35916); settings: at 0.1 µM
[17] = target: Vascular endothelial growth factor receptor 3 (Homo sapiens) (UniProt P35916); settings: at 1 µM
[18] = target: Macrophage colony-stimulating factor 1 receptor (Homo sapiens) (UniProt P07333); settings: at 0.1 µM
[19] = target: Macrophage colony-stimulating factor 1 receptor (Homo sapiens) (UniProt P07333); settings: at 1 µM
[20] = target: Tyrosine-protein kinase Fyn (Homo sapiens) (UniProt P06241); settings: at 0.1 µM
Sequence of Tyrosine-protein kinase Fyn (Homo sapiens) (P06241 2-537 limits assumed): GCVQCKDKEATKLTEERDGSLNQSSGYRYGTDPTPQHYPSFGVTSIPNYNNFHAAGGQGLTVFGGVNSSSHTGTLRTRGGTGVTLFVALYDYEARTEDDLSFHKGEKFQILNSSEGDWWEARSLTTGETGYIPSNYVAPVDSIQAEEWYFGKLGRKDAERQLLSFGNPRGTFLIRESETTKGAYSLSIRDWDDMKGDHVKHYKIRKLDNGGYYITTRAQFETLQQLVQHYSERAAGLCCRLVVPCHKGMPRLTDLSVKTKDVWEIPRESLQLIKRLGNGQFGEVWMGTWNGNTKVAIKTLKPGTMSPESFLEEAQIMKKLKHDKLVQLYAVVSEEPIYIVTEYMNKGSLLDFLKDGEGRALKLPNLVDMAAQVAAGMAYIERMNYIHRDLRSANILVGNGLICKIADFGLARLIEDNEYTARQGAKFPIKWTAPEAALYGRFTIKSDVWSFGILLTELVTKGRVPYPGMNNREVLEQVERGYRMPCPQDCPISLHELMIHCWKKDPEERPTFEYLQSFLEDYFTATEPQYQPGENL

Sequence of Vascular endothelial growth factor receptor 3 (Homo sapiens) (P35916 whole entry): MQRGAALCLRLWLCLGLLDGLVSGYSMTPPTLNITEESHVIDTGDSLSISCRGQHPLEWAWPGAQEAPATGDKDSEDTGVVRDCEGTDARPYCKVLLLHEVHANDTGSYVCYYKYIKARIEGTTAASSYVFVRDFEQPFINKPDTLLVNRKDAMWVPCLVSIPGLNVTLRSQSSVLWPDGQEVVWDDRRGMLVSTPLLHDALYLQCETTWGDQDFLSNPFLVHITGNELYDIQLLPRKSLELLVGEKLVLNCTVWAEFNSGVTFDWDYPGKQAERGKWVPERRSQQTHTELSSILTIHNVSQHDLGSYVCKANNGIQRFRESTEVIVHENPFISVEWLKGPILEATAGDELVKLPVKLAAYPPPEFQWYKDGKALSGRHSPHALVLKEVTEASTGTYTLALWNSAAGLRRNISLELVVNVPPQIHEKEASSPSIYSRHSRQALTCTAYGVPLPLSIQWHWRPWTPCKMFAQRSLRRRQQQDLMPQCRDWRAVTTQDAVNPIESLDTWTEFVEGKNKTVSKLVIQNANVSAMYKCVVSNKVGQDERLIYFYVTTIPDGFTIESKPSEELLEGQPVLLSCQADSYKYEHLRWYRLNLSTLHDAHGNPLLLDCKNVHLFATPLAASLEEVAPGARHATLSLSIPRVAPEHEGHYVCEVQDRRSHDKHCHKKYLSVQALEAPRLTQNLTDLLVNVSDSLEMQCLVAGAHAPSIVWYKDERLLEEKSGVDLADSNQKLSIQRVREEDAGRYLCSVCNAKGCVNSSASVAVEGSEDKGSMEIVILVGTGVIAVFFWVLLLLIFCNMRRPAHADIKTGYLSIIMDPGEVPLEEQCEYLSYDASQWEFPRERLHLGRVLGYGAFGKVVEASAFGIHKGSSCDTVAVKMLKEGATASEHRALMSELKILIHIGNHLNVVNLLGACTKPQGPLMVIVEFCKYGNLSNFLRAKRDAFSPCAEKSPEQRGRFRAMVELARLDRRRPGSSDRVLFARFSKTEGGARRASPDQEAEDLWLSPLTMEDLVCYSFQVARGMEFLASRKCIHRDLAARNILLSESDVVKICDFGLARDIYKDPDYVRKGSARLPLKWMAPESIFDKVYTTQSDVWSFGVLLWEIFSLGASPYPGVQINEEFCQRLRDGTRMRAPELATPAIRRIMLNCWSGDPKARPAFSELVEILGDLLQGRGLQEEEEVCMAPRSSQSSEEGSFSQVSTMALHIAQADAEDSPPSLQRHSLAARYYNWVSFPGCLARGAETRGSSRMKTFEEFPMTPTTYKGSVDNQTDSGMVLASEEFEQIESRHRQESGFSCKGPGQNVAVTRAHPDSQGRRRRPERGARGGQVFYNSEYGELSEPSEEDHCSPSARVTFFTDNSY
Sequence of Serine/threonine-protein kinase Nek6 (Homo sapiens) (Q9HC98 whole entry): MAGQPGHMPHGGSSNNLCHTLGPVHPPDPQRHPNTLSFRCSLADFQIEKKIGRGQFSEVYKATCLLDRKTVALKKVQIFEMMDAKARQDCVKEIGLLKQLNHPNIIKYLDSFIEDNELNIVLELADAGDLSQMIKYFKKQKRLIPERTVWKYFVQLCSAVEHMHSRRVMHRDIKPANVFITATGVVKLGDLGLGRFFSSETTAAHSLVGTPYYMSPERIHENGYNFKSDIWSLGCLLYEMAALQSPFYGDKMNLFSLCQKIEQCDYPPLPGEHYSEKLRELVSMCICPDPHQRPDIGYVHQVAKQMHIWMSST
Sequence of Serine/threonine-protein kinase PLK1 (Homo sapiens) (P53350 whole entry): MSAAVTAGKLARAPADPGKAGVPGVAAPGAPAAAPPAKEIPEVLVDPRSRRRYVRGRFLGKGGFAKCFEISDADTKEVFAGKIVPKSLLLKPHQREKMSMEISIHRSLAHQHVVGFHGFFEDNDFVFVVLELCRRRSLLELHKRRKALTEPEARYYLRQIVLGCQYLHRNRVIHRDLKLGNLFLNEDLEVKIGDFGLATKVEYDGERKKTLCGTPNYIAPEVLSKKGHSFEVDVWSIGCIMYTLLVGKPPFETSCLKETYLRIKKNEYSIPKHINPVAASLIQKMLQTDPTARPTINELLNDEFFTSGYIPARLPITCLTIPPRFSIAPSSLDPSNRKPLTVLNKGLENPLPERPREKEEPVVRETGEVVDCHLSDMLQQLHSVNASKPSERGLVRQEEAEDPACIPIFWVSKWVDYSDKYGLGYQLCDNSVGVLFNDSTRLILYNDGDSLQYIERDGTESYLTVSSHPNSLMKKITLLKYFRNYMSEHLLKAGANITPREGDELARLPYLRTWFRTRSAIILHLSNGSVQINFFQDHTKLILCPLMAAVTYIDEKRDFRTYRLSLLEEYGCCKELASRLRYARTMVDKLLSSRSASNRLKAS
Sequence of Serine/threonine-protein kinase Nek7 (Homo sapiens) (Q8TDX7 whole entry, looked up): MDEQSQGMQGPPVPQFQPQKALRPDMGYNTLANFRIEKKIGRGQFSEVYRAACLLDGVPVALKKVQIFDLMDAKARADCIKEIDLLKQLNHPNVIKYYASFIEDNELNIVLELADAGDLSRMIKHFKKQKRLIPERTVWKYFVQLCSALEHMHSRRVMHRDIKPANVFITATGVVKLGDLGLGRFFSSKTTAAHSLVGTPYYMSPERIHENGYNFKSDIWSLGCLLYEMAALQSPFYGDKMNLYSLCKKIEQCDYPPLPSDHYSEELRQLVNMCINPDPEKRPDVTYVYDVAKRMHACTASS
Sequence of Macrophage colony-stimulating factor 1 receptor (Homo sapiens) (P07333 whole entry): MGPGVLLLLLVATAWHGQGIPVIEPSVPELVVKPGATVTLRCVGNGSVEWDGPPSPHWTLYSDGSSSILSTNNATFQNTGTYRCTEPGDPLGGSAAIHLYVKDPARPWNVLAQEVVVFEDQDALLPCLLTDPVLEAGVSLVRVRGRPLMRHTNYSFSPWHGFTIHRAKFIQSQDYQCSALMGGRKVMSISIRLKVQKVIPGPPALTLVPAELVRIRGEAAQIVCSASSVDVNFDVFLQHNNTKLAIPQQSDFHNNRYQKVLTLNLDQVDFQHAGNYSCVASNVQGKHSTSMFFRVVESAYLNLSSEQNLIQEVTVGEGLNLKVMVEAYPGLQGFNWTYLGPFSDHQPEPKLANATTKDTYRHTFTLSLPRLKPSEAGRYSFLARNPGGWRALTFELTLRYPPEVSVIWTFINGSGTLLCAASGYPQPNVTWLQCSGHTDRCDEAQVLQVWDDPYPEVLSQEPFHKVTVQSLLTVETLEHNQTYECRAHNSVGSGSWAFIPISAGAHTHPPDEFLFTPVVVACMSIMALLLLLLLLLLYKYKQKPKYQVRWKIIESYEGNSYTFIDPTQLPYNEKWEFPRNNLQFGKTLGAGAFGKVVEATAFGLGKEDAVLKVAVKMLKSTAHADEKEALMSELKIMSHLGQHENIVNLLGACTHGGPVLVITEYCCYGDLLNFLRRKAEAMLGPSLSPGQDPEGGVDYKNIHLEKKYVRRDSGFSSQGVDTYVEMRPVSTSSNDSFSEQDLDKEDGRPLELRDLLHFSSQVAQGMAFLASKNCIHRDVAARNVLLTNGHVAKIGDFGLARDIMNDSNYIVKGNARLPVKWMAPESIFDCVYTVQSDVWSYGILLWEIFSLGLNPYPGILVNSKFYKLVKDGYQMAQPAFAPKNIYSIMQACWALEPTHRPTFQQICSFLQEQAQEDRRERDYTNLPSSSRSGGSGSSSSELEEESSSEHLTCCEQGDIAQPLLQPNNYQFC

SMILES	inhibition [1] [%]	inhibition [2] [%]	inhibition [3] [%]	inhibition [4] [%]	inhibition [5] [%]	inhibition [6] [%]	inhibition [7] [%]	inhibition [8] [%]	inhibition [9] [%]	inhibition [10] [%]	inhibition [11] [%]	inhibition [12] [%]	inhibition [13] [%]	inhibition [14] [%]	inhibition [15] [%]	inhibition [16] [%]	inhibition [17] [%]	inhibition [18] [%]	inhibition [19] [%]	inhibition [20] [%]
CN1CCC(n2cnc(-c3ccc(F)cc3)c2-c2ccnc(NCCO)n2)CC1	9.51	2.52	3.44	5.2	5.72	3.54	5.15	2.96	3.39	5.09	8.58	1.49	2.42	-0.23	4.59	4.64	0.88	3.25	3.2	2.96
NC(=O)c1ccc2c(-c3ccnc(NCCCO)n3)c(-c3ccc(F)cc3)nn2c1	3.59	2.6	3.93	5.07	6.59	1.23	-0.99	6.38	4.14	5.71	5.15	3.87	4.03	14	-0.97	2.83	1.06	5.2	8.64	2.14
